63 compounds from publication PMC6919601, “Identification of Plasmodium dipeptidyl aminopeptidase allosteric inhibitors by high throughput screening” (PLoS ONE, 2019) can be followed below.

The whole screen tested about 110,000 compounds, of which about 230 (0.21%) showed an effect of 50% or more. Only a selection was taken, and strong results are over-represented in it overall.
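Further: 30 min substrate incubation versus DMSO and 10 µM JCP410 controls.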

Sequence of DPAP1 (Q8IIJ9 whole entry, looked up): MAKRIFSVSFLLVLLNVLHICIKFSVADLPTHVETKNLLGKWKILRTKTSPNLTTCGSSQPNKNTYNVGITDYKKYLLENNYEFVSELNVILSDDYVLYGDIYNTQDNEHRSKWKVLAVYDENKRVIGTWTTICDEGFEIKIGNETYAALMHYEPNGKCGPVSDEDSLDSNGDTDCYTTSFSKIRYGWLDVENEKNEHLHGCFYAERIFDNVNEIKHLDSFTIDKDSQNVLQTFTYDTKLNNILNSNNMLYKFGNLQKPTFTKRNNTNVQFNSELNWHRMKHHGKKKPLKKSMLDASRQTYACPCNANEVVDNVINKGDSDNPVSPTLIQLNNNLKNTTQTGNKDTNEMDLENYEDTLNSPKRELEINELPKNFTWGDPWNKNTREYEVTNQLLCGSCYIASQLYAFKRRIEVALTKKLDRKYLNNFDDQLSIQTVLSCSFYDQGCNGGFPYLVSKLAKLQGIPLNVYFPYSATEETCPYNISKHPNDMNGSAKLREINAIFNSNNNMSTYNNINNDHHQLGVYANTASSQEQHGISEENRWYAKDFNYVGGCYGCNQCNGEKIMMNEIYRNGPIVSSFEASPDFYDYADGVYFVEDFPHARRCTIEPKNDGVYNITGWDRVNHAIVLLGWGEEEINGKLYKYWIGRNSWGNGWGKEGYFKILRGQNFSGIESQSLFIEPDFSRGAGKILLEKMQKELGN

The test concerns the target DPAP1 (Plasmodium falciparum, UniProt Q8IIJ9). Kind of test: primary screen, percent inhibition; read by cleavage of a fluorogenic dipeptide substrate; higher = more effect of the substance. Details: species or system P. falciparum D10 trophozoite lysates; single well. On the procedure: HTS was performed in black 384-well plates. The first and last two columns of each plate contained our negative (DMSO) and positive (10 μM JCP410) controls, and the 20 central columns the test compounds at 10 μM. Compounds were first diluted 50-fold into assay buffer (50 mM sodium acetate, 5 mM MgCl2, 10 mM β-mercaptoethanol, and 0.1% CHAPS, pH 5.5) from a 10 mM DMSO stock plates. One microliter of this 200 μM intermediate stock plate was dispensed into the assay plate. […] After 30 min, the reaction was quenched with 20 μL of 0.5 M acetic acid, and the fluorescent intensity measured at 523 nm (λex = 492 nm) using an Analyst HT multimode plate reader (Molecular Devices).
Take `COC(=O)C1=NNC2C(=O)N(Cc3ccccc3)C(=O)C12` (stereo not drawn): the “% Inhibition @ 10 uM” value was determined as -0.13%.
Regarding `Cc1ccccc1C1CC(=O)N2CN(Cc3ccccc3)CSC2=C1C#N` (stereo not drawn), the “% Inhibition @ 10 uM” value is listed as 31.2%.
With `COc1ccc(C2CC(=O)N3CN(Cc4cccnc4)CSC3=C2C#N)cc1` (stereo not drawn) the figure was 46.3%; with `COc1ccc(C(=O)/C=C/c2ccco2)cc1`, 60.2%.
For `Nc1ncnc2c1nc(S(=O)(=O)O)n2Cc1ccccc1`, the “% Inhibition @ 10 uM” value stood at -1.69%.
With `CCOC(=O)N1CCC(NS(=O)(=O)c2c(C)nc3scc(C)n3c2=O)CC1`, the “% Inhibition @ 10 uM” value was -8.17%.
With `Cc1cc(C)n(CC(O)Cn2c3ccccc3c3ccccc32)n1` (stereo not drawn) the figure was -10.2%; with `N#Cc1c(C(F)(F)F)cc(-c2cccs2)nc1SCC(=O)O`, 9.42%.
With `CCc1nccn1C(=O)c1cnn2c(C(F)F)cc(-c3ccccc3)nc12` the figure was 75.7%; with `CC1=C(C(=O)OC2CCCC2)C(c2ccsc2)C2=C(O)CC(c3cccs3)CC2=N1` (stereo not drawn), 0.146%.
With `Cc1ccc(NC(=O)C(C)Oc2ccccc2C)c(C)c1` (stereo not drawn) the figure was 6.79%; with `Cc1cc(C)c(S(=O)(=O)N2CCCc3ccccc32)c(C)c1`, 1.83%.
As for `CC1=CC2=NC(=O)/C(=C\c3ccc(OCc4ccccc4C)cc3)C(=N)N2O1`, the “% Inhibition @ 10 uM” value was 3.63%.
With `Cc1ccc(OCCNC(=O)Cn2cnc3c(=O)n(C)c(=O)n(C)c32)cc1C` the figure was -9.26%; with `Cc1ccc(-n2c(=S)[nH]c3sc4c(c3c2=O)CCCCC4)cc1`, 11.5%.
With `NC(=O)c1c(NC(=O)C23CC4CC(CC(C4)C2)C3)sc2c1CCCCC2` the figure was 52.3%.
With `Cc1ccccc1CSCC(=O)NC1CCCC1` the figure was 2.15%; with `Cc1nsc2ccc3sccc3c12`, 1.72%.
As for `COc1ccc(NC(=O)C2=C(C)NC(=O)NC2c2ccc(C)cc2)cc1` (stereo not drawn), the “% Inhibition @ 10 uM” value amounted to -2.18%.
With `O=C(CCC1CCCCC1)NC1(C(F)(F)F)NC(=O)N(Cc2ccccc2)C1=O` (stereo not drawn) the figure was -3.33%; with `COc1cc(C2=N/C(=C\c3ccc(SC)cc3)C(=O)O2)cc(OC)c1OC`, -20.1%.
With `CCCSc1nc(N)c2c3c(sc2n1)CCCC3` the figure was 10.6%; with `COC(=O)c1sc2nc(-c3ccccc3)cc(-c3ccc(OC)cc3)c2c1N`, 2.79%.
With `CCOC(=O)N1CCN(C(=O)CSc2nnc(Cc3cccn3C)n2-c2ccc(OC)cc2)CC1` the figure was -5.76%; with `CCC(C)C(NCCC(=O)c1ccc(Br)cc1)C(=O)O` (stereo not drawn), -7.23%; with `O=C1c2ccccc2C(=O)N1c1c(F)c(F)c(C(F)(F)F)c(F)c1F`, 1.8%.
With `CCCCOC1CS(=O)(=O)CC1OCCCC` (stereo not drawn), the “% Inhibition @ 10 uM” value was -5.28%.
With `Cc1ccnc(NC(=O)c2ccc(-c3ccccc3)s2)c1` the figure was 4.4%; with `OC(c1ccccc1)c1nc2ccccc2n1CCc1ccccc1` (stereo not drawn), -2.92%; with `Cn1c2ccccc2c2cnn(CC(=O)N3CCN(c4ncccn4)CC3)c(=O)c21`, 53.7%.
With `Cc1ccnc(NC(=O)c2ccc(C)c(C)c2)c1` the figure was 2.64%.
Take `CCc1c(C#N)c(SC)nc(C)c1C(=O)Nc1ccccc1`: the “% Inhibition @ 10 uM” value is 1.43%.
With `Cc1cc2ccccc2n1-c1ccc(C(=O)N2CCCCCC2)s1` the figure was 3.12%.
With `CSC1=C(C#N)C2(CCCCC2)C(C#N)C(=O)N1` (stereo not drawn) the figure was -0.736%.
With `CCCCSc1nc(-c2cccs2)cc(C(F)(F)F)c1C#N` the figure was 60.7%; with `Cc1ccccc1N1C(=O)/C(=C\c2c(C)[nH]c3ccccc23)C(=O)NC1=S`, 4.15%.
For `CCOc1ccc(C2CC(=O)N3CN(C4CCCCC4)CSC3=C2C#N)cc1` (stereo not drawn), the “% Inhibition @ 10 uM” value was found to be 46.6%.
In the case of `Fc1ccc2c(c1)c1nnc(S)nc1n2CCc1ccccc1`, the “% Inhibition @ 10 uM” value came out at 10.9%.
Consider `COc1ccccc1-c1nn2c(C3COc4ccccc4O3)nnc2s1` (stereo not drawn), for which the “% Inhibition @ 10 uM” value is reported as 7.5%.
Regarding `Cn1ccc(C(=O)Nc2sc3c(c2C(N)=O)CCCCC3)n1`, the “% Inhibition @ 10 uM” value is reported as 47%.
In the case of `CC(C)CSc1nc(N)c2c3c(sc2n1)CCC3`, the “% Inhibition @ 10 uM” value is 81.4%.
With `CCC1CCc2c(sc(N)c2C#N)C1` (stereo not drawn) the figure was 11.8%.
With `CC(=O)Nc1ccc(Oc2ccc(NC(C)=O)c(NC(C)=O)c2)cc1` the figure was 70.7%; with `Brc1ccc(-c2cn3nc(C4CCCCC4)sc3n2)cc1`, -2.71%.
Take `CCn1c(C(=O)N2CCC(C(=O)NCCC(C)C)CC2)cc2sccc21`: the “% Inhibition @ 10 uM” value came out at 92.1%.
For `CCCCCc1nc(N)c(C#N)c(-c2ccccc2)c1CCCC`, the “% Inhibition @ 10 uM” value is reported as -5.9%.
With `CCC(Oc1ccccc1)C(=O)Nc1ncccc1Cl` (stereo not drawn) the figure was -3.75%; with `NCCSc1nnc2c(n1)[nH]c1ccccc12`, 77.5%.
Turning to `O=C(c1ccc(Cl)cc1)N1CCN(CCN2C(=O)c3cccc4cccc(c34)C2=O)CC1`, the “% Inhibition @ 10 uM” value is recorded as -5.31%.
With `CCC1(C)Cc2c(sc3nc(S)nc(N)c23)CO1` (stereo not drawn) the figure was 62.9%; with `Cc1cc(C)c(C#N)c(SCc2ccccc2)n1`, -0.305%.
With `C=C(C)Cn1c(C(C)NC(=O)CCC)nc2ccccc21` (stereo not drawn) the figure was 1.41%; with `C#CCSc1nc(-c2ccccc2)cc(C(F)(F)F)c1C#N`, -10.2%; with `O=C(c1ccc(Br)cc1)N1CCN(c2ccc(F)cc2)CC1`, 0.815%.
With `N#CC1=C2SCN(C3CCCCC3)CN2C(=O)CC1c1ccccc1F` (stereo not drawn) the figure was 37.8%; with `COc1ccccc1/C=C/c1nn2c(C3COc4ccccc4O3)nnc2s1` (stereo not drawn), 50.2%; with `COc1ccc(CNC(=O)c2noc3c2COc2ccc(C)cc2-3)cc1`, -3.17%.
`Cc1cc(C)c2c(=O)n(CC(=O)NCc3ccc4c(c3)OCO4)sc2n1`: the “% Inhibition @ 10 uM” value is recorded as 12%.
With `O=C1NC(=O)/C(=C\c2ccc(-c3ccc(Cl)cc3)o2)S1`, the “% Inhibition @ 10 uM” value is listed as 6.08%.
With `CN(C)CC1CSCCC1(O)c1cccc(Cl)c1` (stereo not drawn) the figure was -4.54%.
With `C/C(CCC1CC(C)OC1=O)=N\NC(N)=S` (stereo not drawn) the figure was -1.6%; with `COc1ccc(NC(=O)C2=C(C)NC(=O)NC2c2ccc(OC)cc2)cc1` (stereo not drawn), 9.5%; with `Cc1cc(C(F)(F)F)nn1CC(=O)Nc1sc2c(c1C(N)=O)CCCCC2`, 54.5%.
